From PubChem BioAssay (NCI)
Several values for one entry are separate records, joined by “and”; a condition that tells them apart may be missing. Equal values may be shown once. About 79,000 compounds went through this panel and 15% of them were active in at least one assay; those are over-represented in the sample as a whole. Where a structure was tested more than once in an assay, its records may differ in their call. Activity calls are given as the source filed them. No stated cut-off is given here; in the data, active means growth inhibition above about 70%; inactive means the rest.

Legend:
[1] = NCI Yeast Anticancer Drug Screen. Data for the rad52 strain (AID 147);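 further: 0% = growth of vehicle-treated control cultures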; conditions: S. cerevisiae rad52 mutant growth inhibition, stronger effect = higher value
Procedure, shortened: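 Inhibition of yeast growth, referenced to vehicle controls, was the measured output for a strain with defective DNA damage repair.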

[2] = NCI Yeast Anticancer Drug Screen. Data for the wt1 strain (AID 149);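 further: 0% = growth of vehicle-treated wt1 cultures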; conditions: S. cerevisiae wt1 strain (SPY 50644) growth inhibition, stronger effect = higher value
Procedure, shortened: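 wt1 yeast, compound-treated; % growth inhibition vs vehicle control.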

[3] = NCI Yeast Anticancer Drug Screen. Data for the rad50EPP+ strain (AID 151);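 further: 0% = growth of vehicle-treated control cultures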; conditions: S. cerevisiae rad50 mutant strain, stronger effect = higher value
Procedure, shortened: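 Genetically defined yeast (rad50EPP+, DNA damage repair alteration) is grown with compound, and inhibition of growth is expressed relative to vehicle-treated controls.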

[4] = NCI Yeast Anticancer Drug Screen. Data for the mgt1 strain (AID 153); conditions: S. cerevisiae mgt1 mutant growth inhibition, stronger effect = higher value
Procedure, shortened: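 In the mgt1 strain, test compounds were added and growth inhibition was determined relative to vehicle-treated controls.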

[5] = NCI Yeast Anticancer Drug Screen. Data for the rad50 strain (AID 155);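 further: 0% = growth of vehicle-only cultures of the same strain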; conditions: S. cerevisiae rad50 strain growth inhibition, stronger effect = higher value
Procedure, shortened: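 Genetically altered yeast (DNA repair pathway); compound treatment; growth inhibition vs vehicle ctrl.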

[6] = NCI Yeast Anticancer Drug Screen. Data for the mec2-1 strain (AID 157); conditions: S. cerevisiae mec2-1 strain, stronger effect = higher value
Procedure, shortened: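 Each compound was tested on mec2-1 yeast, a strain altered in DNA damage repair or cell cycle control. Growth inhibition is reported relative to vehicle.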

[7] = NCI Yeast Anticancer Drug Screen. Data for the rad14 strain (AID 159);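 further: 0% = growth of vehicle-treated control cultures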; conditions: S. cerevisiae rad14 strain growth inhibition, stronger effect = higher value
Procedure, shortened: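 Test compounds were applied to a repair-deficient yeast strain. Its growth was then compared with that of cultures given vehicle alone, and inhibition was expressed relative to those controls.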

[8] = NCI Yeast Anticancer Drug Screen. Data for the sgs1 mgt1 strain (AID 161);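 further: 0% = growth of cultures given vehicle only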; conditions: S. cerevisiae sgs1 mgt1 strain, stronger effect = higher value
Procedure, shortened: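 Genetically altered yeast, compound exposure, growth inhibition relative to vehicle.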

[9] = NCI Yeast Anticancer Drug Screen. Data for the CLN2oe strain (AID 163);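 further: 0% = growth of vehicle-only control cultures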; conditions: S. cerevisiae CLN2oe strain, stronger effect = higher value
Procedure, shortened: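 First, the altered yeast strain was treated with each compound; second, its growth was measured; finally, inhibition was derived by comparison with vehicle controls.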

[10] = NCI Yeast Anticancer Drug Screen. Data for the cln2 rad14 strain (AID 165);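 further: 0% = growth equal to vehicle treated cultures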; conditions: S. cerevisiae cln2 rad14 strain, stronger effect = higher value
Procedure, shortened: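 Test compounds were added to cln2 rad14 yeast cultures; inhibition of growth was then determined by comparison with vehicle treatment.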

[11] = NCI Yeast Anticancer Drug Screen. Data for the bub3 strain (AID 167); conditions: S. cerevisiae bub3 mutant strain, stronger effect = higher value
Procedure, shortened: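 Yeast carrying a defined mutation is treated with each compound, and growth is compared with that of vehicle-exposed cells to give inhibition.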

[12] = NCI Yeast Anticancer Drug Screen. Data for the wt2 strain (AID 169);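 further: 0% = growth of vehicle-treated yeast cultures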; conditions: S. cerevisiae wt2 strain growth inhibition, stronger effect = higher value
Procedure, shortened: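 The panel's yeast strains carry defined changes in DNA repair or cell cycle genes. Each strain is grown with compound, and growth loss is scored relative to vehicle.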

[13] = NCI Yeast Anticancer Drug Screen. Data for the mlh1 strain (AID 171);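 further: 0% = growth of vehicle-treated control cultures of the same strain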; conditions: S. cerevisiae mlh1 strain growth inhibition, stronger effect = higher value
Procedure, shortened: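 Inhibition values reflect reduced yeast growth in the presence of compound, referenced to vehicle controls, using a strain chosen for its alteration in DNA repair or cell cycle control.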

[14] = NCI Yeast Anticancer Drug Screen. Data for the mlh1 rad18 strain (AID 175); conditions: S. cerevisiae mlh1 rad18 strain growth inhibition, stronger effect = higher value
Procedure, shortened: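 Inhibition values reflect reduced growth of mutant yeast versus vehicle-treated controls following compound exposure; the mutations affect DNA damage repair.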

[15] = NCI Yeast Anticancer Drug Screen. Data for the rad18 strain (AID 177); conditions: S. cerevisiae rad18 mutant growth inhibition, stronger effect = higher value
Procedure, shortened: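 Steps: expose repair-mutant yeast to compound; measure growth; express as inhibition relative to vehicle control.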

[16] = at 5.0 µM (retest, dose inferred, filed as 0.5)
[17] = at 50.0 µM (retest, dose inferred, filed as 5.0)

Measured: growth inhibition

C#CCN(Cc1ccc2nc(N)[nH]c(=O)c2c1)c1ccc(C(=O)NC(CCC(=O)O)C(=O)O)cc1 (stereo unspecified)
62% (inactive) and 82% (active): [8]; [17]
46% (inactive) and 78% (active): [14]; [17]
17% (inactive) and 78% (active): [10]; [17]
active: [1]; at 33.0 µM 73% | [1]; at 100.0 µM 88% | [5]; at 50.0 µM 77.5% and 72.5% | [5]; at 100.0 µM 89% | [6]; at 33.0 µM 89% | [6]; [17] 92% and 98% | [6]; at 50.0 µM 92% and 89.9% | [6]; at 100.0 µM 92% | [11]; [17] 71% and 96%
inactive: [1]; at 1.2 µM 19% | [1]; at 3.7 µM 29% | [1]; at 11.0 µM 28% | [2]; at 1.2 µM 2% | [2]; at 3.7 µM 9% | [2]; at 11.0 µM 15% | [2]; at 33.0 µM 17% | [2]; at 100.0 µM 43% | [3]; at 1.2 µM 27% | [3]; at 3.7 µM 37% | [3]; at 11.0 µM 44% | [3]; at 33.0 µM 29% | [3]; at 100.0 µM 41% | [4]; at 1.2 µM -29% | [4]; at 3.7 µM -23% | [4]; at 11.0 µM -27% | [4]; at 33.0 µM 17% | [4]; at 100.0 µM 34% | [5]; at 1.2 µM 26% | [5]; at 3.7 µM 29% | [5]; [16] 12% and 1% | [5]; at 11.0 µM 26% | [5]; at 33.0 µM 69% | [6]; at 1.2 µM -9% | [6]; at 3.7 µM -6% | [6]; [16] 4% and -6% | [6]; at 11.0 µM 17% | [7]; at 1.2 µM -2% | [7]; at 3.7 µM 18% | [7]; at 11.0 µM 2% | [7]; at 33.0 µM 44% | [7]; at 100.0 µM 69% | [8]; [16] 20% and 3% | [8]; at 50.0 µM 67.4% and 35.9% | [9]; at 1.2 µM 3% | [9]; at 3.7 µM 6% | [9]; at 11.0 µM -14% | [9]; at 33.0 µM 1% | [9]; at 100.0 µM 28% | [10]; [16] 0% and 14% | [10]; at 50.0 µM 30.1% and 16.3% | [11]; at 1.2 µM -6% | [11]; at 3.7 µM -8% | [11]; [16] 12% and -11% | [11]; at 11.0 µM -18% | [11]; at 33.0 µM 3% | [11]; at 50.0 µM 63.9% and 36.5% | [11]; at 100.0 µM 43% | [12]; at 1.2 µM -9% | [12]; at 3.7 µM -9% | [12]; at 11.0 µM 11% | [12]; at 33.0 µM 21% | [12]; at 100.0 µM 28% | [13]; at 1.2 µM 14% | [13]; at 3.7 µM 14% | [13]; at 11.0 µM 19% | [13]; at 33.0 µM 41% | [13]; at 100.0 µM 55% | [14]; [16] 5% and -8% | [14]; at 50.0 µM 35% and 20.6% | [15]; at 1.2 µM -2% | [15]; at 3.7 µM -23% | [15]; at 11.0 µM -26% | [15]; at 33.0 µM 33% | [15]; at 100.0 µM 65%
67% (inactive) and 82% (active): [5]; [17]

Oc1ccc(SCc2ccc(NCc3ccccc3)cc2)cc1
active: [1]; at 100.0 µM 89% | [2]; at 100.0 µM 91% | [4]; at 100.0 µM 87% | [5]; [17] 94% | [5]; at 100.0 µM 87% | [6]; at 50.0 µM 87.1% | [6]; at 100.0 µM 89% | [7]; at 100.0 µM 89% | [8]; at 50.0 µM 77.7% | [9]; at 100.0 µM 90% | [11]; at 50.0 µM 87.3% | [11]; at 100.0 µM 90% | [12]; at 100.0 µM 91% | [13]; at 100.0 µM 86% | [14]; [17] 75% | [14]; at 50.0 µM 79.8% | [15]; at 100.0 µM 91%
inactive: [1]; at 1.2 µM -4% | [1]; at 3.7 µM -27% | [1]; at 11.0 µM -26% | [1]; at 33.0 µM 19% | [2]; at 1.2 µM -32% | [2]; at 3.7 µM -35% | [2]; at 11.0 µM -52% | [2]; at 33.0 µM -4% | [3]; at 1.2 µM -10% | [3]; at 3.7 µM -22% | [3]; at 11.0 µM -17% | [3]; at 33.0 µM 0% | [3]; at 100.0 µM 6% | [4]; at 1.2 µM -4% | [4]; at 3.7 µM 7% | [4]; at 11.0 µM 22% | [4]; at 33.0 µM 47% | [5]; at 1.2 µM 0% | [5]; at 3.7 µM -13% | [5]; [16] 22% | [5]; at 11.0 µM -11% | [5]; at 33.0 µM 23% | [5]; at 50.0 µM 66.8% | [6]; at 1.2 µM -7% | [6]; at 3.7 µM 1% | [6]; [16] 12% | [6]; at 11.0 µM -13% | [6]; at 33.0 µM 20% | [6]; [17] 55% | [7]; at 1.2 µM -30% | [7]; at 3.7 µM -44% | [7]; at 11.0 µM -31% | [7]; at 33.0 µM 29% | [8]; [16] 42% | [8]; [17] 63% | [9]; at 1.2 µM 12% | [9]; at 3.7 µM 13% | [9]; at 11.0 µM 13% | [9]; at 33.0 µM 40% | [10]; [16] 38% | [10]; [17] 56% | [10]; at 50.0 µM 49.4% | [11]; at 1.2 µM 20% | [11]; at 3.7 µM 14% | [11]; [16] 53% | [11]; at 11.0 µM 11% | [11]; at 33.0 µM 60% | [11]; [17] 50% | [12]; at 1.2 µM -16% | [12]; at 3.7 µM -46% | [12]; at 11.0 µM -33% | [12]; at 33.0 µM 9% | [13]; at 1.2 µM -8% | [13]; at 3.7 µM -25% | [13]; at 11.0 µM -14% | [13]; at 33.0 µM 18% | [14]; [16] 19% | [15]; at 1.2 µM 22% | [15]; at 3.7 µM 7% | [15]; at 11.0 µM 12% | [15]; at 33.0 µM 32%
